Screening results: PubChem BioAssay, NMMLSC
In the library only some 2.9% were active in any assay of this set; here they are far more common.
MEKK2mut PB1 HTS = MEK5 binding signal on mutant MEKK2 PB1, primary screen, biochemical, multiplex bead flow cytometry, Alexa488-MEK5. 0.35% of 290,000 active. percent response, % at 10 µM. Alexa488-MEK5 binding to MEKK2 mutant; in the data active = percent response above about 24%, passing the limit was not always enough
MEKK3 PB1 HTS = modulators of MEKK3-MEK5 PB1 binding, primary screen, biochemical, wildtype MEKK3, multiplex bead flow cytometry, Alexa488-MEK5 | Mitogen-activated protein kinase kinase kinase 3 (Homo sapiens), Q99759 | bead-based flow cytometry, Alexa488-MEK5 binding to MEKK3; actives lie on both sides; 0 = blocked by unlabeled MEK5, 100 = vehicle | binding response (% of control), % at 10 µM | 1.4% of 290,000 active | AID 1529, 2009;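 active = binding response more than 3 SD above or below the average of its plate-row segment, actives on both sides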;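 also: Alexa488 bead fluorescence after subtracting the streptavidin-only scavenger bead signal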
GRK2 inh = compounds blocking aptamer binding on GRK2 – biochemical, human GRK2, bead flow cytometry, HTS, primary screen; Beta-adrenergic receptor kinase 1 (Homo sapiens), P25098; FAM-aptamer displacement from GRK2; inhibition of aptamer binding, % at 10 µM; 0.59% of 330,000 active; AID 488847, 2010;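 active = inhibition of aptamer binding above 40%, roughly 3 SD of noise, on plates passing a quality check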;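 also: median bead fluorescence of bound FAM aptamer so fluorescent compounds give negative values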
B2AR ag = beta2AR agonists driving receptor internalization, primary screen, cell-based, FAP fluorogen, flow cytometry; Beta-2 adrenergic receptor (Homo sapiens), P07550; 0.43% of 340,000 active; response, % (test concentration not listed); Am2.2-beta2AR cells;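 active = response above a set limit, near 3 SD of response in nonfluorescent compounds, cut at about 42% in these data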
Target sequence (P07550 whole entry, looked up): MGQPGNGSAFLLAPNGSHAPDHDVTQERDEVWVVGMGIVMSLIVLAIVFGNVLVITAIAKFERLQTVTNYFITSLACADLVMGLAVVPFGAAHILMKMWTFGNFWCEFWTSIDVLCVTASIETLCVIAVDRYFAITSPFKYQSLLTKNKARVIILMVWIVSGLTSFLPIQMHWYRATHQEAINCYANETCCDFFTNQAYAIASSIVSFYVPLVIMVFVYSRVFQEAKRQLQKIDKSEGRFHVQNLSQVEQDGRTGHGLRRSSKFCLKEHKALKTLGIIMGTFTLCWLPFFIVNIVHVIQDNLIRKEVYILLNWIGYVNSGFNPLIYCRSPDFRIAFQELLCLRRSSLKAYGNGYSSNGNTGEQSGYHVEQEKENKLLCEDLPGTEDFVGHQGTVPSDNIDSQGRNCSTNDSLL
MEKK2 WT-MEK5 = modulators of MEK5 binding to wildtype MEKK2, primary screen, biochemical, multiplex bead flow cytometry, Alexa488-MEK5; Mitogen-activated protein kinase kinase kinase 2 (Homo sapiens), Q9Y2U5; Alexa488-MEK5 binding to MEKK2 WT; actives lie on both sides; binding response (% of control), % at 10 µM; 1.1% of 290,000 active; in the data active = binding response below about 67% or above about 130%
MEKK2wt confirm = modulators of MEK5 binding to wildtype MEKK2, confirmation, biochemical, single concentration, multiplex bead flow cytometry; shares compounds with MEKK3 PB1 HTS; Alexa488-MEK5 binding to MEKK2 WT; actives lie on both sides; binding response (% of control), % at 10 µM; 2.4% of 5,900 active; in the data active = binding response below about 16% or above about 210%; inactive = in between
MEKK2mut-MEK5 = mutant MEKK2 PB1-MEK5 binding signal retest – biochemical, single concentration, multiplex bead flow cytometry, confirmation | shares compounds with MEKK3 PB1 HTS | Alexa488-MEK5 binding to MEKK2 mutant | percent response, % at 10 µM | 2% of 5,900 active | AID 1893, 2009; in the data active = percent response mostly above about 71%, no sharp cut-off; inactive = mostly below about 38%;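 also: higher means compound restores mutant binding toward wildtype level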
MEKK3 confirm = MEKK3 wild-type PB1 binding to MEK5, inhibitors, confirmation, biochemical, bead multiplex flow cytometry, single concentration, wildtype | binding response (% of control), % at 10 µM | Alexa488-MEK5 binding to MEKK3; stronger effect = lower value | shares compounds with MEKK3 PB1 HTS | 1.8% of 5,900 active;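 active = binding response below 72% of control, or above a set upper limit, though filed actives all read lower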
Numbers stand for hits; - = inactive; . = no result given; [ ] = dose if it differs, or a comment.

SMILES	MEKK2mut PB1 HTS	MEKK3 PB1 HTS	GRK2 inh	B2AR ag	MEKK2 WT-MEK5	MEKK2wt confirm	MEKK2mut-MEK5	MEKK3 confirm
COc1ccccc1CN1CCNC(=O)C1CC(=O)NCCC1=CCCCC1 (configuration not stated)	-	-	-	-	-	.	.	.
Cc1cc([N+](=O)[O-])nn1CCCC(=O)N1CCN(c2ccccc2)CC1	-	-	-	-	-	.	.	.
c1ccc(C(NCCNC(c2ccccc2)c2ccccc2)c2ccccc2)cc1	27	-	-	-	142	-	-	-
CCN(CC)S(=O)(=O)c1ccc(N2CCOCC2)c(NC(=O)c2ccc(N3CCCC3=O)cc2)c1	.	.	-	-	.	.	.	.
COc1ccc(-c2noc(CCC(=O)Nc3ccc(C)c(C)c3)n2)cc1	-	0.0[inhibitor]	-	-	-7.0[inhibitor]	-	-	-
Cn1nnnc1SCC(=O)Nc1ccccc1Cc1ccccc1	-	3.0[inhibitor]	-	-	3.0[inhibitor]	-	-	-
Cc1occc1-c1nnc(SCC(=O)c2ccc(Cl)cc2)n1CC1CCCO1 (configuration not stated)	-	2.0[inhibitor]	-	-	3.0[inhibitor]	-	-	-
COc1ccc(C(CNC(=O)c2oc3ccc(F)cc3c2C)N2CCCCC2)cc1 (configuration not stated)	-	-	-	-	-	.	.	.
CCOC(=O)c1c(NC(=O)Cn2cnc([N+](=O)[O-])n2)sc2c1CCCC2	-	130	-	-	-	-	-	-
Cc1ccc2nc(-c3ccc(NC(=S)NC(=O)C(C)C)cc3)sc2c1	-	-	-	-	-	.	.	.
O=C(Nc1nc(-c2ccc(F)cc2)cs1)c1ccc(N2C(=O)CCC2=O)cc1	-	74[inhibitor]	-	-	-	-	-	-
CCOC(=O)Cc1csc(NC(=O)c2ccc(OC)c(OC)c2)n1	-	1.0[inhibitor]	-	-	0.0[inhibitor]	-	-	-
N#CC1(C#N)CC(C=O)=C(N)C1(C#N)CC(=O)C12CC3CC(CC(C3)C1)C2 (configuration not stated)	-	-	-	-	-	.	.	.
N/C(=N\OS(=O)(=O)c1ccccc1)c1cccnc1	-	130	-	-	-	-	-	-
Cc1nc(NC(=O)C23CC4CC(CC(C4)C2)C3)sc1Cc1ccc2c(c1)OCO2	-	-	-	-	147	-	-	-
COc1ccc(NC(=O)CCSCCC(=O)Nc2ccc(OC)cc2OC)c(OC)c1	-	137	-	-	-	-	-	-
O=C(O)c1ccc2c(c1)C(=O)N(N1C(=O)c3ccccc3C1=O)C2=O	-	-	-	-	-	.	.	.
Cc1ccc(NC(=O)COC(=O)C2CC(=O)N(Cc3ccccc3)C2)cc1S(=O)(=O)N(C)C (configuration not stated)	-	-	-	-	-	.	.	.
CN(C(=O)c1ccc(F)cc1)c1ccc(OCC(=O)Nc2ccccc2C(=O)O)cc1	.	.	-	-	.	.	.	.
O=C(COc1ccc(Br)cc1)Nc1ccc(N2CCOCC2)cc1N1CCOCC1	.	.	-	-	.	.	.	.
COc1cc(/C=C2\SC(=S)N(N3CCOCC3)C2=O)ccc1O	-	-	-	-	-	.	.	.
CN(C)C(=O)N1CCC(C(=O)NCc2ccccc2)CC1	-	1.0[inhibitor]	-	-	-2.0[inhibitor]	-	-	-
COc1cc2c3nnc(-c4ccc(F)cc4)c-3cn(Cc3ccccc3)c2cc1OC	46	-	-	-	178	-	-	-
CC(NS(=O)(=O)c1ccc(Br)s1)c1ccccc1 (configuration not stated)	-	-	-	-	-	.	.	.
O=C(NCC1CCCO1)C(c1cccs1)N(Cc1cccs1)C(=O)Cn1nnc(-c2cccs2)n1 (configuration not stated)	-	66[inhibitor]	-	-	-2.0	-	-	-
SMILES	MEKK2mut PB1 HTS	MEKK3 PB1 HTS	GRK2 inh	B2AR ag	MEKK2 WT-MEK5	MEKK2wt confirm	MEKK2mut-MEK5	MEKK3 confirm
COc1cc(/C=N/S(=O)(=O)CCc2ccccc2)ccc1O	-	-	-	-	-	.	.	.
CCCCCOc1ccc2oc(=O)c3c(c2c1)CCCN3C(=O)CN1CCCC(C(=O)OCC)C1 (configuration not stated)	-	2.0[inhibitor]	-	-	2.0[inhibitor]	-	-	-
O=C(COC(=O)CC1CCCC1)Nc1ccccc1[N+](=O)[O-]	.	.	-	-	.	.	.	.
O=C(OCCN=C1NS(=O)(=O)c2ccccc21)c1ccccc1	-	122.0	-	-	-	-	-	-
O=C(N=C1c2ccccc2CN1c1cccc(Cl)c1)c1cccnc1	-	56[inhibitor]	-	-	-	-	-	-
COc1ccc(C(C)=O)cc1COc1cc(C)c(Cl)c(C)c1	-	-	-	-	-	.	.	.
O=C(O)c1cccc(Nc2nc(-c3ccc([N+](=O)[O-])cc3)nc3ccccc23)c1	-	-	-	-	-	.	.	.
CC(C)c1ccc(C2N3CC4([N+](=O)[O-])CN2CC([N+](=O)[O-])(C3)C4(C)C)cc1 (configuration not stated)	-	71[inhibitor]	-	-	-	-	-	-
CCc1cccc2c(C(=O)COC(=O)c3cccc(S(=O)(=O)N(C)C4CCCCC4)c3)c[nH]c12	-	132	-	-	-	-	-	-
Cc1cccc(NC(=S)NCCCN2CCOCC2)c1	-	138	-	-	-	-	-	-
N#Cc1ccc(COC(=O)CC(NC(N)=O)c2ccc(Cl)cc2)cc1 (configuration not stated)	-	-	-	-	-	.	.	.
O=C(O)c1cccc(NC(=S)N/N=C/c2ccccn2)c1	-	159.0	-	-	-	-	-	-
N#Cc1c(-c2ccc(Cl)cc2)nc2n(c1=O)CCCS2	-	-	-	-	-	.	.	.
CCOC(=O)c1c(C)n(C)c2ccc(OC)c(NC(=O)CN3CCC(C(=O)OCC)CC3)c12	-	47.0[inhibitor]	-	-	-	-	-	-
CCCCc1ccc(S(=O)(=O)Nc2ccc(C)c(NS(C)(=O)=O)c2)cc1	-	137	-	-	-	-	-	-
O=C(CNS(=O)(=O)c1cccs1)NCc1ccc(F)cc1	-	142.0	-	-	-	-	-	-
CN(C)CCN=Cc1c(O)n(Cc2ccc3c(c2)OCO3)c(=O)c2ccccc12	-	-	-	-	-	.	.	.
CCOc1ncccc1C(=O)N(CC)CC(=O)NCc1ccc(Cl)cc1	-	-	-	-	-	.	.	.
CCCNC(=O)Nc1cc(OC)c(OC)cc1Cc1nccc2cc(OC)c(OC)cc12	-	-	-	-	-	.	.	.
CN(/N=C/c1cccnc1)C1=NS(=O)(=O)c2ccccc21	-	-	-	-	-	.	.	.
